Screening results (PubChem BioAssay)
CHO-K1 Ca antag: nonselective inhibitor or artifact in parental CHO-K1 cells. ATP-induced calcium, Fluo-8 fluorescence. inhibition, % at 3 µM. 0.6% of 360,000 active. AID 602250;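 active means inhibition above a per-plate cutoff, the plate's mean sample inhibition plus 3 SD, cut at about 24% in these data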;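 further: 0% = DMSO plus EC80 ATP and 100% = DMSO alone without ATP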
CHRM1 antagonist: human M1 muscarinic receptor antagonists, primary screen, CHO-K1 cells, Fluo-8 calcium fluorescence, 1536-well; Muscarinic acetylcholine receptor M1 (Homo sapiens), P11229; inhibition, % at 3 µM; 1.3% of 360,000 active; CHO-K1 hM1, ACh EC80 antagonist;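 active means percent inhibition above its own plate's cutoff, namely the mean of that plate's compound wells plus 3 SD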;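 further: peak over basal fluorescence ratio during 140 s after agonist addition; 0% = ACh EC80 plus DMSO and 100% = DMSO alone without agonist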
Target sequence (P11229 whole entry, looked up): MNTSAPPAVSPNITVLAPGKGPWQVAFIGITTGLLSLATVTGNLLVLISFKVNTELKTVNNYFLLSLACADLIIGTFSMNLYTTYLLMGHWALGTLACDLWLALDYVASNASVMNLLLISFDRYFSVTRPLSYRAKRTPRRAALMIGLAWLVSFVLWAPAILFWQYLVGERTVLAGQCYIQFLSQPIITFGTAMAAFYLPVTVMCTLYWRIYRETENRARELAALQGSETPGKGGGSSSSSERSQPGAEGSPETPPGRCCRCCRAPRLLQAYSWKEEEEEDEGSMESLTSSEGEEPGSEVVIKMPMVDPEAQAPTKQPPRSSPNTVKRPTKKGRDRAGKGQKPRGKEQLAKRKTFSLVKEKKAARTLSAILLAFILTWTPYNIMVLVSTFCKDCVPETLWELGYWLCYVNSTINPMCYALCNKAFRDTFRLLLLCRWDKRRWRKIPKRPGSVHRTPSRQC
CHRM1 PAM: human M1 muscarinic receptor positive allosteric modulators, primary screen, CHO-K1 cells, Fluo-8 calcium fluorescence, 1536-well | Muscarinic acetylcholine receptor M1 (Homo sapiens), P11229 | CHO-K1 hM1, ACh EC20; 0% = ACh EC20, 100% = maximal ACh | activation, % at 3 µM | 0.088% of 360,000 active; in the data active means activation above about 19%, passing the limit was not always enough
CHO-K1 Ca PAM: nonselective calcium activators in parental CHO-K1 cells, primary screen, counter-screen for M1 PAM project, cell-based, Fluo-8 calcium fluorescence, full deck, 1536-well | ATP EC20; 0% at ATP EC20, 100% at ATP max | activation, % at 3 µM | 0.02% of 360,000 active | AID 602247, 2012;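 active means activation above the run cutoff, the mean activation of all test compounds plus 3 SD, cut at about 40% in these data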;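 further: peak over basal fluorescence ratio in a 140 s read after ATP addition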
CHO-K1 Ca ag: counter-screen for M1 agonists: effect in parental CHO-K1 cells | Fluo-8 calcium fluorescence; scaled to maximal ATP response, vehicle zero | activation, % at 3 µM | 0.48% of 360,000 active; in the data active means activation above about 15%;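 further: untransfected CHO-K1 host cells lacking M1 receptor as counterscreen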
CHRM1 agonist: human M1 muscarinic receptor agonists, primary screen, Fluo-8 calcium fluorescence, CHO-K1 cells, HTS; CHO-K1 hM1, agonist mode; 0% DMSO, 100% acetylcholine EC100; activation, % at 3 µM; 0.33% of 360,000 active; AID 588814, 2011;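 active means activation above the run's mean compound activation plus 3 SD, cut at about 16% in these data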;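 further: peak over basal fluorescence ratio within a 140 s kinetic read after compound addition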
Active calls of the source: *; . = no result given. Most compounds without a hit are left out; they make up all but 2.3% or so of the library.

SMILES	CHO-K1 Ca antag	CHRM1 antagonist	CHRM1 PAM	CHO-K1 Ca PAM	CHO-K1 Ca ag	CHRM1 agonist
N/C(=N\OC(=O)Cc1ccc(-c2ccccc2)cc1)c1ccccn1	9	-9	6	-2	1	-3
Cc1cc(C)c2c(CN3CCCC3)cc(=O)oc2c1	30*	-1	15	-8	-1	0
Cc1cccc[n+]1CC(=O)Nc1ccc([N+](=O)[O-])cc1Cl	10	36*	-12	-5	0	-5
FC(F)(F)c1ccccc1Cc1c(C2CCCCC2)nc2c3ccccc3ccn12	12	11	-1	-13	-1	2
CCNC(=O)C1CCCN(Cc2ccc(C(=O)OCC)cc2)CC1 (stereo not given)	8	65*	-19	5	0	4
CC1CC(C)CN(S(=O)(=O)c2ccc(NC(=O)c3ccc(=O)[nH]c3)cc2)C1 (stereo not given)	-8	16	-6	-5	0	-3
O=C(Nc1cccc(F)c1)C1CCN(S(=O)(=O)c2cccc3nonc23)CC1	-16	3	-11	2	20*	3
CC(Oc1ccc(Cl)cc1Cl)C(=O)OCC(=O)c1c(N)n(C)c(=O)n(C)c1=O (stereo not given)	-25	-6	6	-9	3	-1
O=C1NC[C@@H](CCCCN2C[C@H](Cc3ccc(O)cc3)N(CC3CCCCC3)C(=O)C2=O)N(CCC2CCCCC2)C1=O	-9	.	.	8	63*	.
CC1CCCCN1C(=O)C1CCN(c2nc(-c3ccccc3)nc3c2CCC3)CC1 (stereo not given)	0	-13	13	13	-1	2
Cc1ccc(CN2CCC(CNC(=O)C3CCCN(c4ncnc5c4nc4n5CCCCC4)C3)CC2)cc1 (stereo not given)	-24	97*	-21	23	1	-6
Cc1sc(NC(=O)CSC2=NCCS2)nc1-c1ccccc1	1	-24	-2	6	0	-4
CCCS(=O)(=O)NC(=O)C1(C)CCN(C(=O)c2cccc3ccccc23)C1 (stereo not given)	-8	-19	14	6	-1	1
O=C(NCCCCCCNC(=O)c1ccccc1O)c1ccccc1O	1	32*	-23	-9	19*	-1
C/C(=N\N1CCN(c2ccccc2)CC1)c1ccccc1O	-4	3	1	12	1	-3
Fc1ccc(Cn2cc(C(=S)N3CCOCC3)c3ccccc32)cc1	9	-3	8	2	23*	8
O=C(NCC(c1ccccc1Cl)N1CCCC1)c1ccc(N2CCCC2=O)cc1 (stereo not given)	-5	56*	-25	-1	0	-8
O=C1Nc2ccccc2C(=O)N2[C@H](c3ccc(F)cc3)[C@@H]3C(=O)N(Cc4ccccc4)C(=O)[C@@H]3[C@H]12	17	16	8	-21	1	36*
CN(C)c1cc[n+](CC(=O)N2c3ccccc3Sc3ccccc32)cc1	-19	100*	-25	-5	1	-8
CCN(c1cccc(C(F)(F)F)c1)S(=O)(=O)c1ccc2c(c1)CCN2C(=O)C1CC1	3	33*	-16	12	4	0
CC(=O)c1cccc(S(=O)(=O)N2CCC(C(=O)N(C)Cc3ccc(Cl)s3)CC2)c1	-11	4	-2	3	4	-4
CCCC(CCC)C(=O)OC1C[C@H]2CC[C@@H](C1)[N+]2(C)C (stereo not given in full)	-1	98*	-26	6	0	-7
COc1ccccc1OCCn1cc(C(=O)c2ccco2)c2ccccc21	-4	20	-6	-7	20*	4
CCC1(c2ccccc2)NC(=O)N(CC(=O)Nc2ccccc2C(=O)NC2CC2)C1=O (stereo not given)	-16	-11	10	26	2	0
COc1ccc(NC(=O)CN(C)C(=O)C(Sc2ccccc2)c2ccccc2)cc1 (stereo not given)	4	-1	4	-21	1	-5
COC(C[C@@H](O)[C@H](C)[C@@H](O)COCc1ccccc1)OC	-10	51*	-32	14	1	-9
O=C(NNS(=O)(=O)c1ccc2ccccc2c1)C1CCN(Cc2ccccc2)CC1	2	85*	-22	2	1	-5
